Source: PubChem (National Center for Advancing Translational Sciences (NCATS))
In the library only some 3% were active in any assay of this set; here they are far more common.
SARS PLpro yeast: blocks SARS-CoV papain-like protease in a yeast assay. Potency, µM (highest dose often 32.9 µM), actives largely listed as activators. S. cerevisiae expressing SARS-CoV PLpro, growth rescue. AID 485353. 0.19% of 330,000 active; calls by dose curve; note: nearly all actives have a fitted effect of over 55% in size
Sm TGR inh: blocks Schistosoma mansoni thioredoxin glutathione reductase. 3% of 360,000 active. Potency, µM (highest dose often 114 µM), usual class: inhibitors. AID 485364. purified TGR, DTNB reduction, TNB absorbance 405 nm. Q962Y6; active = well fitted inhibition curve with a large enough effect; inconclusive = small, poorly fitted or top-dose-only effect; inactive = no such curve, though single readings can be large or run the other way; note: nearly all actives have a fitted effect of over 60% in size
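TGR 20 nM + NADPH 100 uM (dispensed conc.), cpd preinc 15 min RT; start with NADPH (500 uM addition) then DTNB (15 mM addition). Kinetic TNB absorbance, 405 nm filter. Four-parameter Hill fit across titration.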
Numbers stand for hits; ! = not active in a repeat.

Results for COC(=O)c1c(C)oc(C)c1S(=O)(=O)Nc1ccccc1 ?
SARS PLpro yeast: inactive; Sm TGR inh: inactive

Results for Cc1cccc(OCC(=O)Nc2cccc(OCc3cc(=O)n4cccc(C)c4n3)c2)c1 ?
Sm TGR inh: inactive

Results for CCCC(=O)N(CCN1CCOCC1)c1nc2cc(C)c(C)cc2s1 ?
SARS PLpro yeast: inactive; Sm TGR inh: inactive

How did CC(=O)Nc1cccc(-c2cn3ccccc3n2)c1 do in these assays?
SARS PLpro yeast: inactive

Results for O=C(/C=C/c1ccco1)N/C(=C\c1ccco1)C(=O)NCCc1nc2ccccc2[nH]1 ?
SARS PLpro yeast: inactive; Sm TGR inh: 16µM

Results for Cc1ccc(C(=O)N(Cc2ccco2)Cc2ccco2)cc1 ?
Sm TGR inh: inactive

What do the screens show for `Cc1ccc(C(=O)N/C(=C/c2ccco2)C(=O)Nc2cccc(C(=O)O)c2)cc1`?
SARS PLpro yeast: inactive; Sm TGR inh: 45µM

Results for Cc1ccc(S(=O)(=O)c2nnn3c2nc(N2CCCC(C)C2)c2cc(Cl)ccc23)cc1C (stereo not drawn) ?
Sm TGR inh: inactive

How did Oc1c(CNc2ccccc2)cc(COCc2ccccc2)c2cccnc12 do in these assays?
SARS PLpro yeast: 4.47µM!; Sm TGR inh: 2.82µM

What do the screens show for `COc1ccc(C(=O)CSc2nnc(-c3ccoc3C)n2CC2CCCO2)cc1` (stereo not drawn)?
SARS PLpro yeast: inactive; Sm TGR inh: 45µM

Results for COc1cccc(CN2CCN(Cc3cc4ccccc4o3)CC2CCO)c1 (stereo not drawn) ?
SARS PLpro yeast: inactive; Sm TGR inh: inactive

What do the screens show for `CCS(=O)(=O)c1oc(-c2ccc(F)cc2)nc1S(=O)(=O)c1ccccc1`?
Sm TGR inh: 0.71µM

How did Cc1cccc(-c2nc3scc(CCNS(=O)(=O)c4ccc(Oc5ccccc5)cc4)n3n2)c1 do in these assays?
Sm TGR inh: inactive

Results for COc1cc(C2C(C(C)=O)=C(O)C(=O)N2CCN2CCOCC2)ccc1O (stereo not drawn) ?
SARS PLpro yeast: inactive; Sm TGR inh: inactive

Results for O=C(CCl)N1CCN(S(=O)(=O)c2ccc3c(c2)CCC3)CC1 ?
SARS PLpro yeast: inactive; Sm TGR inh: 5µM

Results for COc1ccc(NC(=O)/C(Cl)=C(/Cl)S(=O)(=O)Cc2ccccc2)cn1 ?
SARS PLpro yeast: inactive; Sm TGR inh: 10µM

What do the screens show for `CCC(Sc1nc2ncccc2o1)C(=O)Nc1ccc(OC)c(OC)c1` (stereo not drawn)?
Sm TGR inh: inactive

What do the screens show for `Cn1ncc2c(N3CCN(c4ccc(F)cc4)CC3)ncnc21`?
Sm TGR inh: inactive

What do the screens show for `Cc1cccc2cc(CN(CC3CCCO3)C(c3nnnn3Cc3ccco3)C(C)C)c(=O)[nH]c12` (stereo not drawn)?
SARS PLpro yeast: inactive; Sm TGR inh: 50.1µM

Results for COC(=O)C1=C(c2c(C)noc2C)C[C@@H]2CC[C@H]1N2C(=O)NC1CC1 ?
SARS PLpro yeast: inactive; Sm TGR inh: inactive

Results for Cc1ccc(C)c(C(=O)N2CCC(c3nc4c(nnn4Cc4ccccc4)c(=O)[nH]3)CC2)c1 ?
Sm TGR inh: inactive

Results for O=C(Cc1ccc(-c2ccccc2)cc1)NCCS(=O)(=O)N1CCN(c2cccc(Cl)c2)CC1 ?
Sm TGR inh: inactive

How did O=C(O)/C=C/c1ccc(S(=O)(=O)Nc2ccccc2C(=O)Nc2ccc(F)cc2)cc1 do in these assays?
SARS PLpro yeast: inactive; Sm TGR inh: 45µM

How did CCCCn1cc(S(=O)(=O)c2ccc(Cl)cc2)c(=O)c2cc(F)c(N3CCCCC3)cc21 do in these assays?
Sm TGR inh: inactive

What do the screens show for `Cc1cc(C(=O)OCC(=O)NC(C)c2ccccc2)c(C)o1` (stereo not drawn)?
SARS PLpro yeast: inactive; Sm TGR inh: inactive

How did Cc1ccc(C)c(S(=O)(=O)N2CCN(Cc3cc4c(cc3O)OCO4)CC2)c1 do in these assays?
SARS PLpro yeast: inactive; Sm TGR inh: 0.63µM

How did COc1ccc(NC(=O)c2ccc(=O)oc2)cc1 do in these assays?
SARS PLpro yeast: inactive; Sm TGR inh: 45µM

Results for COc1ccc(C2=NN(CC(=O)NCCc3ccc(OC)c(OC)c3)C(=O)CC2)cc1 ?
Sm TGR inh: inactive

How did CC(=O)Nc1cccc(NC(=O)C2(c3cccs3)CCOCC2)c1 do in these assays?
Sm TGR inh: inactive

What do the screens show for `CC(=O)N(Cc1c(C#N)c2ccccc2n1C)c1ccccc1`?
SARS PLpro yeast: inactive; Sm TGR inh: inactive

Results for Cc1ccc(C)c(Nc2nn3c(=O)c4ccc(C(=O)NCc5ccccc5)cc4nc3s2)c1 ?
Sm TGR inh: inactive

How did O=C(Nc1ccccc1)C1=C[C@@H](c2ccc(Br)cc2)C[C@@H](OCCCCO)O1 do in these assays?
SARS PLpro yeast: inactive; Sm TGR inh: inactive

How did COc1cccc2oc3cc(C#CC4(O)CCCCC4)ccc3c(=O)c12 do in these assays?
SARS PLpro yeast: inactive; Sm TGR inh: inactive

How did O=C(NCc1ccco1)c1ccc2c(c1)N(Cc1ccc(Cl)cc1)C(=O)c1ccccc1S2(=O)=O do in these assays?
Sm TGR inh: inactive

Results for Cc1ccccc1-c1nc(CS(=O)CC(=O)NC(C)CCc2ccccc2)c(C)o1 (stereo not drawn) ?
SARS PLpro yeast: inactive; Sm TGR inh: 0.14µM

Results for CCSC1=NC2(CCN(C(=O)NC3CCCCC3)CC2)N=C1c1ccc(C)cc1 ?
Sm TGR inh: inactive
